Screens from PubChem BioAssay.
TR SRC2 fluor cs = Total Fluorescence Counterscreen for Inhibitors of the Interaction of Thyroid Hormone Receptor and Steroid Receptor Coregulator 2; TRb/SRC2 Texas Red total fluorescence interference; hit rate 0.29% among 280,000; AID 1479, 2009; Potency, µM (highest dose often 106 µM), without a hit: at the highest dose fluorescence change, negative = quenching; active = well fitted curve in either direction with a large enough effect; inconclusive = small, poorly fitted or top-dose-only effect
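Human TRβ ligand-binding domain (0.6 uM) and Texas Red SRC2 peptide (20 nM) in Tris buffer with 1 uM T3 and 5% DMSO were incubated with pinned compound for 5 hr at ambient temperature. Total fluorescence was computed as S + 2P (555/632 nm).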
TRb-SRC2 inh = qHTS for Inhibitors of the Interaction of Thyroid Hormone Receptor and Steroid Receptor Coregulator 2; TRbeta-SRC2 peptide binding, fluorescence polarization; receptor liganded with 1 µM T3; Potency, µM (titrated, usually from 106 µM), without a hit: at the highest dose activity change, negative = inhibition, most hits filed as inhibitors; hit rate 0.065% among 280,000;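 also: plate controls were bound peptide for no effect and peptide without receptor for full effect; nearly all actives have a fitted effect of over 50% in size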
Target sequence (P10828 whole entry, looked up): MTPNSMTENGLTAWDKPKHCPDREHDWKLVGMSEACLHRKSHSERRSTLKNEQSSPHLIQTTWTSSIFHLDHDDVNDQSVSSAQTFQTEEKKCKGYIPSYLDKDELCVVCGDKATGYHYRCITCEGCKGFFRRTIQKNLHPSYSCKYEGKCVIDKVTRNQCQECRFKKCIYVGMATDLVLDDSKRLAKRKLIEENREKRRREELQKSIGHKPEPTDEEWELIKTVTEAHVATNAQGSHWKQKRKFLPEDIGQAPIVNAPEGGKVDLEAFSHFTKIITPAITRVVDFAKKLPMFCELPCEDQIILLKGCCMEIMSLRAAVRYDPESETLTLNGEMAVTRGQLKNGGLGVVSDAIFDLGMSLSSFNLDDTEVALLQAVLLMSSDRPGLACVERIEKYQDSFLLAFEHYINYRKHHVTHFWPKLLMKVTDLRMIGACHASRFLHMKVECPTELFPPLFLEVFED
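Compounds were added to 0.6 uM TRb ligand-binding domain and 20 nM Texas Red-labeled SRC2 peptide in Tris buffer containing 1 uM T3, incubated 5 hr at ambient temperature, then read by fluorescence polarization.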
Tau fluor cs = Counterscreen qHTS for Inhibitors of Tau Fibril Formation, Fluorescence Polarization | hit rate 0.93% among 280,000 | AID 1463, 2008 | Potency, µM (series often up to 57.7 µM), for inactives: at the top dose activity change, negative = decrease | tau K18 P301L Alexa594 fluorescence, heparin fibrillization; also: nearly all actives have a fitted effect of over 55% in size
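Human tau K18 P301L (15 uM unlabeled, 0.24 uM Alexa 594-labeled) in 100 mM sodium acetate pH 7 with 20 uM heparin, 6 hr at 37 C. ThT 30 uM added, 1 hr ambient; Alexa 594 FP and total fluorescence read at 555/632 nm.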
Tau ThT inhib = qHTS for Inhibitors of Tau Fibril Formation, Thioflavin T Binding; AID 1460, 2008; hit rate 2.1% among 270,000; Potency, µM (doses to about 57.4 µM), for the others: top-dose activity, negative = inhibition, most hits filed as inhibitors; recombinant tau K18 P301L (four-repeat tau fragment), heparin-induced fibrillization, ThT fluorescence; Microtubule-associated protein tau (Homo sapiens), P10636; also: nearly all actives have a fitted effect of over 55% in size
Target sequence (P10636 561-689 P618L limits assumed): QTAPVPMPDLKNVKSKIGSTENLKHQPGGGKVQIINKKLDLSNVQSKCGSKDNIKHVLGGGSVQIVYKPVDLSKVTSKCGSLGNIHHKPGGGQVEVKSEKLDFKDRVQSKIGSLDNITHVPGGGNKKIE
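Tau K18 P301L fragment (15 uM unlabeled plus 0.24 uM Alexa 594-labeled) in 100 mM sodium acetate pH 7 with compound, fibrillization induced by 20 uM heparin for 6 hr at 37 C. Thioflavin T (30 uM) added, fluorescence read after 1 hr (ex 450, em 510 nm).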
Tau fibril FP = qHTS for Inhibitors of Tau Fibril Formation, Fluorescence Polarization | Microtubule-associated protein tau (Homo sapiens), P10636 | K18 P301L tau heparin fibrillization, Alexa594 FP, 6 h | Potency, µM (titrated, usually from 57.7 µM), inactives show at the highest dose activity, negative = inhibition, hits mostly inhibitors | hit rate 0.39% among 280,000 | AID 1468, 2008; also: nearly all actives have a fitted effect of over 55% in size
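Human K18 P301L fragment (15 uM unlabeled plus 0.24 uM Alexa 594-labeled) in 100 mM sodium acetate pH 7 with compound, aggregation induced by 20 uM heparin for 6 hr at 37 C. ThT (30 uM) added for 1 hr, then Alexa 594 FP read.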
Active calls of the source: *; ? = inconclusive; . = not tested or not shown; [ ] = another dose, or the depositor's remark. Only some compounds are listed: those with a hit (about 3.1% of all), similar ones and a draw of the others. Unless noted, calls follow the shape of the dose curve; as a rule, active = well fitted curve in the direction sought with a large enough effect; inconclusive = small, poorly fitted or top-dose-only effect, or another doubt; inactive = no such curve, though single readings can be large; an effect the other way counts as inactive or inconclusive. Unless noted, % is scaled to controls: 0 for no effect and ±100 for the full control effect; potency is read from the fitted curve at half-maximal effect.

SMILES | TR SRC2 fluor cs | TRb-SRC2 inh | Tau fluor cs | Tau ThT inhib | Tau fibril FP
CC(C)N=c1scc(-c2cccs2)n1/N=C/c1ccc(O)c(O)c1O | 0% | 4% | 20µM*[quencher] | 16µM* | ?
Cc1ccc(CSC2=Nc3ccccc3C3=NC(CCC(=O)NC4CCCCC4)C(=O)N23)cc1 (stereo unspecified) | 3% | 6% | 5% | -4% | 2%
CC(=O)Nc1ccc(Nc2nc(C)c([N+](=O)[O-])c(N(C)c3ccccc3)n2)cc1 | -5% | 8% | 18µM*[quencher] | 16µM* | ?
CCNC(=O)c1c(NC(=O)c2nc(S(=O)(=O)CC)ncc2Cl)sc2c1CCCC2 | ? | -3% | -27% | 6.3µM* | -16%
N#CC1=C2SCN(Cc3ccco3)CN2C(=O)CC1c1ccccc1F (stereo unspecified) | -2% | -23% | -24% | 18µM* | ?
CN(C)c1nc(N(C)C)nc(N(C#N)CN2C(=O)c3ccccc3C2=O)n1 | 1% | -3% | -6% | -2% | -5%
Cc1ccccc1Nc1c(-c2c[nH]c3ccccc23)nc2ccccn12 | 1% | -4% | ? | -13% | 4%
CC(C)CNC1=CC(=O)CC(c2ccco2)C1 (stereo unspecified) | -16% | -6% | -21% | 28µM* | ?
CC1(C)CC(N)CC(C)(CN)C1 (stereo unspecified) | -2%[201 µM] | -2%[201 µM] | . | . | .
Cc1ccc(P(=O)(CSC(=N)N)c2ccc(C)cc2)cc1 | -4% | 0% | -16% | 13µM* | ?
O=C(CSCc1cccc(Br)c1)N=Nc1c(O)[nH]c2ccccc12 | -8% | 2% | ? | ? | ?
Cc1ccc(CN(C(=O)COc2ccc(Cl)c(C)c2)C2CCS(=O)(=O)C2)o1 (stereo unspecified) | ? | -6% | -11% | -1% | -4%
CN1/C(=C/C(=O)C2CC2)C(C)(C)c2ccccc21 | -2% | -3% | 6% | -6% | 6%
Cc1c(/C=N/NC(=O)c2ccccc2O)c2ccccn2c1C(=O)c1ccc(F)cc1 | 0% | 2% | 12% | 12% | 2%
CC(=O)c1cccc(NC(c2ccc(F)cc2)c2nnc(-c3ccccc3)o2)c1 (stereo unspecified) | -2% | 2% | -17% | -7% | -6%
Cc1ccccc1N/N=C/c1sc(=O)n(Cc2cccc(C(=O)O)c2)c1Cl | -6% | 1% | ? | 28µM* | -7%
Cc1ccc(OC(=O)c2ccc(N3CCOCC3)c([N+](=O)[O-])c2)cc1 | -2% | 0% | ? | 10µM* | -1%
COc1ccccc1NC(=O)Nc1ccc(-n2ccc(C(F)(F)F)n2)cc1 | -1% | -4% | 14µM*[quencher] | ? | ?
O=C(NCc1ccccc1)c1ccc2c(=O)[nH]c3c(C(=O)NCC4CCCO4)sc(=S)n3c2c1 (stereo unspecified) | -17% | 2% | ? | 14µM* | 11%
O=C1C(Nc2ccccc2)=CC(=O)c2ncccc21 | -9% | 4% | ? | 14µM* | ?
Nc1scc2c(C(=O)N/N=C/c3ccc(Cl)cc3)nn(-c3ccccc3)c(=O)c12 | -4% | -10% | ? | 11µM* | ?
O=C(Nc1ccc(Cc2ccncc2)cc1)c1cccc([N+](=O)[O-])c1 | -1% | 7% | -9% | -5% | -4%
CCCCn1cc(S(=O)(=O)c2cccc(C)c2)c(=O)c2cc(F)c(N3CCOCC3)cc21 | 3% | 3% | 1% | 0% | 1%
CCOC(=O)c1c(CSc2ccc(C)cc2)oc2ccc(O)cc12 | 0% | 3% | ? | ? | 32µM*
CC[C@@H]1C(c2ccc(F)cc2)=NN(c2ccc(Br)cc2)[C@H]1C(=O)N1CCOC1=O | 2% | 7% | 10µM*[quencher] | ? | 8%
SMILES | TR SRC2 fluor cs | TRb-SRC2 inh | Tau fluor cs | Tau ThT inhib | Tau fibril FP
Nc1c(N=Nc2ccc(-c3ccc(N=Nc4cc(S(=O)(=O)O)c5ccccc5c4N)cc3)cc2)cc(S(=O)(=O)O)c2ccccc12 | ? | ? | -7% | 1.1µM* | -15%
N#Cc1c(Nc2ccc(Cl)cc2)s[nH]c1=O | 1% | 2% | -20% | . | 20µM*
Cc1[nH]nc(N)c1N=Nc1ccc(Br)cc1 | -1% | 3% | ? | 11µM* | 6%
O=C(O[C@@H]1Cc2c(O)cc(O)cc2OC1c1ccc(O)c(O)c1)c1cc(O)c(O)c(O)c1 (stereo partly specified) | -8% | 5% | 13µM*[quencher] | 16µM* | ?
COc1ccc2nc(N=NC3=C(O)CC(C)(C)CC3=O)sc2c1 | -4% | 5% | -22% | 16µM* | 3%
CC(=O)N1c2ccc(S(=O)(=O)NCc3ccccc3Cl)cc2CC1C (stereo unspecified) | 0% | 3% | -18% | -5% | -5%
CCN1C(=O)[C@H]2[C@H]3[C@H](O)[C@H](O)C/C(=N/OC[C@@H](O)COCc4ccco4)[C@H]3CC[C@@H]2C1=O | 0%[11.2 µM] | -3%[11.2 µM] | -23%[11.6 µM] | -14%[11.5 µM] | ?
CN1C(=CC=C2C=C(I)C(=O)C(I)=C2)C(C)(C)c2ccccc21 | ? | ? | 0.71µM*[fluorescent] | 2.2µM* | ?
CC(C)(C)N1C(=O)[C@H]2[C@H]3[C@H](O)[C@H](O)C/C(=N/OC[C@@H](O)COCc4ccco4)[C@H]3CC[C@@H]2C1=O | 1%[11.2 µM] | 2%[11.2 µM] | -2%[11.6 µM] | -6%[11.5 µM] | 3%[11.6 µM]
COc1cccc([C@@H]2Oc3ccc(OC)cc3C[C@H]2OC(=O)NCc2ccco2)c1 | -1% | 9% | -3% | -5% | 2%
Cc1ccc2sc(-c3ccc(N)cc3)nc2c1 | -4% | -9% | ? | 4.5µM* | 4%
CCN(CC)c1cc(C)c2cc(NC(=O)c3cccc(F)c3)ccc2n1 | 0% | -2% | 32µM*[quencher] | ? | 16%
Cc1cc(O)c2ccccc2c1O | -6% | 1% | . | . | .
O=C(O)c1ccc(C(=O)C(=O)c2ccccc2)cc1 | 4% | 4% | 9% | -3% | 3%
CC1=C(C)C(=O)N(c2ccccn2)C1=O | -1% | -2% | 5% | -2% | -1%
COc1cc([N+](=O)[O-])ccc1NC(=O)Nc1ccc2c(c1)OCCO2 | -4% | 10% | 16µM*[quencher] | 13µM* | ?
CC(C)CC(CSc1ccc(Br)cc1)N1CCN(CC(C)C)CCC1=O (stereo unspecified) | -4% | 6% | . | . | .
O=C(NCC1CC1)C1(C(F)(F)F)CC(CCCO)CCCO1 (stereo unspecified) | 1% | 9% | . | . | .
COc1cccc2c1C(=O)c1c(O)c3c(c(O)c1C2=O)C[C@@](O)(C(=O)CO)C[C@@H]3O[C@@H]1C[C@H](N)[C@H](O)[C@H](C)O1 | 45µM*[fluorescent] | 25µM* | 10% | 13µM* | ?
Cc1cccc(C)c1OCC(O)CNC(C)(C)C (stereo unspecified) | 0% | -1% | 2% | -1% | -1%
